rRNA inh HTS: selective bacterial rRNA inhibition in E. coli | E. coli WT GFP vs humanized-ribosome RFP mutants, fluorescence, 24 h; active compounds read low; DMSO median 0, no signal -100 | hit rate 1.6% among 350,000 | GFP signal change (wild-type ribosome), % (no concentration beside the values);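 active = significant combined selectivity score with lowered wild-type GFP, culture density cut under 30%, mutant RFP and density less affected; inactive = any of these conditions unmet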
EWS-Fli block: inhibitors of EWS/Fli oncoprotein transcriptional activity | A673 NR0B1-luciferase reporter, viability-normalised | inhibition, % at 12.6 µM | hit rate 0.67% among 350,000 | AID 651661;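 active = mean inhibition of at least 50% after viability correction, with every replicate also passing that limit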;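 also: firefly luciferase signal divided by Alamar Blue viability fluorescence both relative to DMSO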
PAX8 reporter: lowers PAX8-driven luciferase in RMG-I cells; RMG-I TPO-luciferase reporter, SteadyGlo, 24 h; hit rate 1.2% among 360,000; inhibition, % at 12.6 µM;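 active = mean replicate inhibition at least 60% with every replicate also reaching 60%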;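 also: luciferase light reporting Pax8 driven TPO promoter activity; plate controls were median of neutral control wells for no effect and mitoxantrone controls for full effect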
PGC1a acetyl inh: lowers PGC1a acetylation signal in U2OS cells; AlphaScreen anti-acetyl-lysine; with virally co-expressed GCN5 acetyltransferase; inhibition, % at 15.6 µM; hit rate 0.17% among 350,000;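 active = every replicate shows inhibition of at least 40%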;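 also: 0% = neutral control wells and 100% = positive control wells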
LGR2 antag: blocks bursicon-induced cAMP signaling via Drosophila LGR2; HEK293 LGR2, CRE-luciferase, bursicon-stimulated, 4 h; inhibition, % at 9.99 µM; hit rate 0.35% among 380,000;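 active = drop in luminescence signal, shown as inhibition above about 50% in the replicate tests, limit read from the data, passing the limit was not always enough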;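 also: agonist challenge used bursicon conditioned medium at about half maximal strength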
SIRT5 inh: inhibitors of human sirtuin-5 desuccinylase | Q9NXA8 | hit rate 1.1% among 330,000 | Purified SirT5, succinyl-peptide AMC, trypsin-coupled fluorescence | inhibition, % at 15 µM; in the data active = inhibition above about 15%
Target sequence (Q9NXA8 whole entry, looked up): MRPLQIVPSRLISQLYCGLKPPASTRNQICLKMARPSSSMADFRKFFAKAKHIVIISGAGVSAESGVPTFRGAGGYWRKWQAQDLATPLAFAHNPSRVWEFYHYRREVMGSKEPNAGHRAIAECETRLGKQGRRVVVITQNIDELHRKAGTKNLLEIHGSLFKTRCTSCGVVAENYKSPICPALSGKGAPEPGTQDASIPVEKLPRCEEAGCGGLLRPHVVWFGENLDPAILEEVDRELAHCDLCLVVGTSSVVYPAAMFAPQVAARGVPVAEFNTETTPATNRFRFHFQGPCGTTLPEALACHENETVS
An asterisk follows results filed as active; ? = inconclusive; nt = no result shown. Hits are enriched below; roughly 3.4% of the tested compounds scored in any of these assays.

SMILES | rRNA inh HTS | EWS-Fli block | PAX8 reporter | PGC1a acetyl inh | LGR2 antag | SIRT5 inh
CCCC(=O)N1CC2(C1)CN(C(=O)C1CCCC1)[C@H](CO)c1[nH]c3cc(OC)ccc3c12 | 0 | nt | nt | nt | nt | nt
C[C@@H]1CN([C@@H](C)CO)C(=O)c2cc(C#Cc3ccccc3)cnc2O[C@@H]1CN(C)C(=O)C1CC1 | -4 | -20 | nt | 4 | -8 | -4
O=C(Nc1nnc(SCC(=O)N2CCCc3ccccc32)s1)c1cccc2ccccc12 | 7 | 88* | 11 | nt | 22 | 2
C[C@@H]1CN([C@H](C)CO)C(=O)Cc2cc(NC(=O)CCCCCC(=O)Nc3ccccc3N)ccc2O[C@@H]1CN(C)Cc1ccc(Cl)c(Cl)c1 | -7 | 43 | 52 | 3 | 17 | 4
c1ccc(C(c2ccccc2)c2nc(-c3cccnc3)no2)cc1 | -39* | nt | nt | -11 | 2 | -9
CCCCCCN1C[C@H](O)[C@@H](n2cc(-c3ccc(F)cc3)nn2)C[C@@H]1c1ccc(Cl)cc1 | 23 | 9 | -32 | -1 | 13 | 0
Cc1ccc(S(=O)(=O)N2C[C@@H]3CCCC[C@@H]3[C@@H](C)[C@H]2c2cn(Cc3ccccc3)c3ncccc23)cc1 | 9 | 5 | ? | -5 | 16 | 22*
Nc1ccc(N=Nc2ccccc2)c(N)n1 | -24* | -107 | -131 | 10 | -67 | 5
Cc1noc(C)c1NC(=O)Nc1ccc2c(c1)C(=O)N([C@@H](C)CO)C[C@@H](C)[C@@H](CN(C)S(=O)(=O)c1cn(C)cn1)OCCCC[C@@H](C)O2 | 0 | -7 | -3 | -3 | 3 | 17*
COC(=O)[C@]12CCCCC=C1N(CCC1=CCCCC1)C(=O)[C@H](CC(=O)NCCc1ccccc1OC)C2 | 12 | 9 | 11 | nt | 26 | 16*
CN1C(=O)c2cc(NS(=O)(=O)c3ccccc3Cl)ccc2OC[C@H]2O[C@@H](CC(=O)Nc3cc(F)ccc3F)CC[C@@H]21 | -3 | nt | nt | nt | nt | nt
CC(Nc1ccc(Cl)c(Cl)c1)C(=O)NN (stereo not drawn) | -26* | 11 | 14 | -3 | -4 | -3
O=[N+]([O-])c1ccc(NN=Cc2cccc3ccccc23)nc1 | -2 | -24 | -10 | -24 | -24 | -5
CCNC(=O)[C@@H]1[C@@H](CO)[C@@H]2Cn3c(cccc3=O)[C@@H]2N1CC1CCCCC1 | 0 | 0 | nt | nt | -4 | nt
O=C(CCS(=O)(=O)c1ccccc1)Nc1ccccn1 | 0 | 0 | -22 | 10 | -17 | -2
NS(=O)(=O)c1ccc(NC(=O)Nc2ccc(Cl)cc2)cc1 | -26* | -48 | -29 | nt | 18 | 3
COC(=O)[C@@]1(Cc2ccccc2)N=C(c2ccc(OCCCO)cc2)O[C@H]1c1ccccc1CN=[N+]=[N-] | nt | 9 | 96* | nt | nt | 20*
C(=N\Nc1nc2ccccc2[nH]1)/c1cccc2cccnc12 | -53* | -1 | 4 | -30 | 33 | 1
CC(C)NC(=O)Nc1ccc2c(c1)CC(=O)N(C)C[C@H](C)[C@@H](CN(C)C)O2 | 0 | nt | nt | nt | nt | nt
C[C@@H]1CCCCO[C@@H](CN(C)C(=O)Nc2ccccc2)[C@@H](C)CN([C@@H](C)CO)C(=O)c2cc(NC(=O)CCC(F)(F)F)ccc2O1 | 1 | 3 | nt | 4 | -2 | 1
O=c1[nH]cnc2ncc(-c3ccc(O)cc3)nc12 | 0 | 5 | 69* | 13 | 5 | -3
C[C@H]1CN([C@@H](C)CO)S(=O)(=O)c2ccc(C#CC3(O)CCCC3)cc2O[C@H]1CN(C)C | 4 | 11 | nt | -2 | -12 | -5
CC(C)NC(=O)Nc1ccc2c(c1)C(=O)N([C@H](C)CO)C[C@@H](C)[C@H](CN(C)C(=O)Nc1ccc(C(F)(F)F)cc1)OCCCC[C@@H](C)O2 | -1 | 24 | 68* | 10 | 0 | 6
CCCNC(=O)N1CCC2(CC1)CN(C(=O)COC)[C@@H](CO)c1c2c2ccc(OC)cc2n1C | 2 | 1 | nt | 0 | 0 | -6
C[C@H](CO)N1C[C@H](C)[C@H](CN(C)CC2CCCCC2)Oc2ccc(NC(=O)Nc3ccc4c(c3)OCO4)cc2CC1=O | 1 | 4 | -12 | 7 | 9 | 1
O=c1c(Cl)c(Cl)cnn1-c1ccccc1 | -1 | 70* | 108* | nt | 104* | nt
CCOc1cc(/C=N/Nc2ccc(C(=O)O)cc2)ccc1OC(=O)c1ccccc1C | -3 | -61 | -77 | 13 | -16 | 26*
C[C@@H]1CN([C@@H](C)CO)C(=O)c2cccc(NS(C)(=O)=O)c2O[C@@H]1CN(C)C(=O)Nc1ccc2c(c1)OCO2 | 1 | 3 | nt | -3 | -7 | 4

Source: PubChem BioAssay (Broad Institute)
